# Assay results published in PubChem BioAssay (EPA / NIEHS).
# “And” between values parts separate entries of the source, which are not always exact repeats. Identical values can stand only once. The source holds several records for some structures; these can differ, active in one and inactive in another. The source made the active and inactive calls. Rule for the calls: active = hit-call score of the fitted dose curve at least 0.9, where 1 is the maximum; inactive = score below 0.9.
# Assays:
# [1] = read-out: Macrophage colony-stimulating factor (MCSF), CSF1 (gene 1435); test: BSK_hDFCGF_MCSF: BioMAP Diversity Plus: hDFCGF Assay for Macrophage colony-stimulating factor (MCSF) Biomarker Activity (AID 2283060); conditions: primary human foreskin fibroblasts; actives raise or lower the signal
# In short: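 Human foreskin fibroblast primary cultures; M-CSF measured by ELISA 24 hours after chemical dosing. Bidirectional fitting relative to DMSO, with overt cytotoxicity tracked by parallel SRB total-protein staining (0.1% SRB, 10% TCA fixation, 560 nm).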
# [2] = BSK_hDFCGF_SRB: Viability Assessment in the BioMAP Diversity Plus: hDFCGF Assay (AID 2283061); conditions: primary human foreskin fibroblasts;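 note: cells exposed to compound for 24 h before the read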
# In short: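 Human foreskin fibroblasts in 96-well plates were treated 24 h. Total protein was measured by 0.1% SRB staining after 10% TCA fixation, read at 560 nm. Data were fitted bidirectionally against DMSO.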
# [3] = read-out: TIMP metallopeptidase inhibitor 1 (TIMP1), TIMP1 (gene 7076); test: BSK_hDFCGF_TIMP1: BioMAP Diversity Plus: hDFCGF Assay for TIMP metallopeptidase inhibitor 1 (TIMP1) Biomarker Activity (AID 2283062); conditions: primary human foreskin fibroblasts; actives raise or lower the signal
# In short: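 Human foreskin fibroblast primary cultures dosed for 24 h; secreted/surface TIMP-1 quantified by ELISA. Bidirectional curve fitting against DMSO baseline; cytotoxicity tracked in parallel cultures by SRB total-protein staining.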
# [4] = read-out: Monokine induced gamma interferon (MIG), CXCL9 (gene 4283); test: BSK_hDFCGF_MIG: BioMAP Diversity Plus: hDFCGF Assay for Monokine induced gamma interferon (MIG) Biomarker Activity (AID 2283063); conditions: primary human foreskin fibroblasts; actives raise or lower the signal
# In short: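 MIG/CXCL9 measured by ELISA 24 h after dosing primary human skin fibroblasts. Activity fitted in both directions against DMSO controls. Cytotoxicity was checked in parallel cultures by SRB staining read at 560 nm.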
# [5] = read-out: Matrix Metallopeptidase 1 (MMP1), MMP1 (gene 4312); test: BSK_hDFCGF_MMP1: BioMAP Diversity Plus: hDFCGF Assay for Matrix Metallopeptidase 1 (MMP1) Biomarker Activity (AID 2283064); conditions: primary human foreskin fibroblasts; actives raise or lower the signal
# In short: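 Primary human foreskin fibroblasts in the hDFCGF system were dosed with test chemical, and MMP1 was measured by ELISA 24 h later. Values come from bidirectional curve fitting against the DMSO baseline.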
# [6] = read-out: Vascular cell adhesion molecule 1 (VCAM1), VCAM1 (gene 7412); test: BSK_hDFCGF_VCAM1: BioMAP Diversity Plus: hDFCGF Assay for Vascular cell adhesion molecule 1 (VCAM1) Biomarker Activity (AID 2283065); conditions: primary human foreskin fibroblasts; actives raise or lower the signal;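 for AC50: VCAM-1 protein level quantified by ELISA after 24 h chemical exposure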
# In short: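 Human foreskin fibroblast primary cells dosed with chemical, VCAM-1 measured by ELISA at 24 h. Bidirectional curve fitting relative to DMSO as negative control/baseline.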
# [7] = read-out: Plasminogen activator inhibitor-1 (PAI1), SERPINE1 (gene 5054); test: BSK_hDFCGF_PAI1: BioMAP Diversity Plus: hDFCGF Assay for Plasminogen activator inhibitor-1 (PAI1) Biomarker Activity (AID 2283066); conditions: primary human foreskin fibroblasts; actives raise or lower the signal
# In short: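 PAI-1 levels, determined by ELISA, served as the endpoint in human foreskin fibroblast cultures exposed to compound for 24 h, with DMSO as baseline.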
# [8] = read-out: Intercellular Adhesion Molecule 1 (ICAM1), ICAM1 (gene 3383); test: BSK_KF3CT_ICAM1: BioMAP Diversity Plus: KF3CT Assay for Intercellular Adhesion Molecule 1 (ICAM1) Biomarker Activity (AID 2283067); conditions: primary human keratinocytes with fibroblasts; actives raise or lower the signal
# In short: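 Human keratinocyte–foreskin fibroblast co-culture was treated for 24 h. Cell-surface ICAM-1 was quantified by ELISA, fitted bidirectionally relative to DMSO. Cytotoxicity was checked in parallel cultures by SRB total-protein staining.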
# [9] = read-out: Interferon-gamma inducible Protein 10 (IP10), CXCL10 (gene 3627); test: BSK_KF3CT_IP10: BioMAP Diversity Plus: KF3CT Assay for Interferon-gamma inducible Protein 10 (IP10) Biomarker Activity (AID 2283068); conditions: primary human keratinocytes with fibroblasts; actives raise or lower the signal
# In short: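 Human keratinocyte plus foreskin fibroblast primary co-culture exposed to test chemical for 24 h; IP-10 measured by ELISA. Concentration-response fitted bidirectionally against DMSO control as baseline.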
# [10] = BSK_KF3CT_SRB: Viability Assessment in the BioMAP Diversity Plus: KF3CT Assay (AID 2283069); conditions: primary human keratinocytes with fibroblasts;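 note: total protein by sulforhodamine B staining as a cytotoxicity measure; read 24 h after compound addition; fitted for both signal gain and loss against DMSO baseline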
# In short: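 Human primary keratinocyte plus foreskin fibroblast co-culture exposed to chemicals for 24 h. Total protein measured by 0.1% sulforhodamine B staining after 10% TCA fixation, read at 560 nm; bidirectional fitting versus DMSO baseline.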
Structure (SMILES),outcome [1],outcome [2],outcome [3],outcome [4],AC50 [5],outcome [6],outcome [7],outcome [8],AC50 [9],outcome [10],AC50 [1],AC50 [6],AC50 [7],AC50 [8],outcome [9],outcome [5],AC50 [4],AC50 [2],AC50 [3],AC50 [10]
CNC(=S)S,inactive,inactive,inactive,inactive,7.89 µM (active),inactive,inactive,inactive,20.7 µM (active),inactive,,,,,,,,,,
CCOP(=S)(OCC)SCn1c(=O)oc2cc(Cl)ccc21,,inactive,inactive,inactive,2.15 µM (active),,,,,inactive,14.3 µM (active),15.6 µM (active),13.8 µM (active),7.36 µM (active),inactive,,,,,
CNC(=O)ON=CC(C)(C)SC,inactive,inactive,inactive,inactive,,inactive,inactive,inactive,0.428 µM (active),inactive,,,,,,inactive,,,,
COP(=S)(OC)Oc1nc(Cl)c(Cl)cc1Cl,,inactive,inactive,,,,inactive,inactive,,inactive,30 µM (active),5.76 µM (active),,,inactive,inactive,14.9 µM (active),,,
CN(C)C(=S)SSC(=S)N(C)C,,,,,5.34 µM (active),,,,6.1 µM (active),,4.39 µM (active),4.12 µM (active),5.64 µM (active),6.42 µM (active),,,3.01 µM (active),4.96 µM (active),9.76 µM (active),7.21 µM (active)
CS/C(C)=N/OC(=O)N(C)SN(C)C(=O)O/N=C(\C)SC,inactive,,inactive,,,inactive,,,12.4 µM (active),,,,12 µM (active),11.1 µM (active),,inactive,11 µM (active),11.7 µM (active),,12.5 µM (active)
CC(C)(C)c1ccc(CSc2cnn(C(C)(C)C)c(=O)c2Cl)cc1,,inactive,inactive,inactive,,,inactive,inactive,31.3 µM (active),,7.69 µM (active),31.6 µM (active),,,,inactive,,,,20 µM (active)
CCCN(CCC)c1c([N+](=O)[O-])cc(S(N)(=O)=O)cc1[N+](=O)[O-],inactive,,inactive,inactive,33.6 µM (active) and 348 nM (active),inactive,inactive,inactive,,inactive,32.9 µM (active) and 30.5 µM (active) and 31.2 µM (active),32.7 µM (active) and 35.6 µM (active),21.1 µM (active) and 21.6 µM (active),,inactive,inactive,32 µM (active) and 34.1 µM (active),21.1 µM (active) and 29.3 µM (active) and 31.4 µM (active),33.5 µM (active) and 34 µM (active),34.6 µM (active)
COc1nc(NC(C)C)nc(NC(C)C)n1,inactive,inactive,inactive,inactive,,inactive,inactive,inactive,,inactive,,,,,inactive,inactive,,,,
CCCCOC(=O)c1ccccc1C(=O)OCCCC,inactive,inactive,inactive,inactive,,inactive,inactive,inactive,,inactive,12 µM (active),14 µM (active),,,inactive,inactive,,,,
CCCC1COC(Cn2cncn2)(c2ccc(Cl)cc2Cl)O1 (centres undefined),inactive,inactive,inactive,inactive,,inactive,inactive,inactive,,inactive,,,,,inactive,inactive,,,,
CCOc1cc(Oc2ccc(C(F)(F)F)cc2Cl)ccc1[N+](=O)[O-],,inactive,inactive,inactive,2.89 µM (active),inactive,,inactive,,inactive,6.77 µM (active),,5.49 µM (active),,inactive,,,,,
CC(C)C1(C)N=C(c2nc3ccccc3cc2C(=O)O)NC1=O (centres undefined),inactive,inactive,inactive,inactive,,inactive,inactive,inactive,,inactive,,,,,inactive,inactive,,,,
O=C(Nc1ccccc1)Nc1ccnc(Cl)c1,inactive,inactive,inactive,inactive,,inactive,inactive,inactive,,inactive,,,,,inactive,inactive,,,,
CCNc1nc(Cl)nc(NCC)n1,inactive,inactive,inactive,inactive,,inactive,inactive,inactive,,inactive,,,,,inactive,inactive,,,,
N#Cc1cc(Br)c(O)c(Br)c1,inactive,inactive,inactive,inactive,,inactive,inactive,inactive,,inactive,,,,,inactive,inactive,,,,
